# Laboratory results taken from PubChem BioAssay AID977606 (Broad Institute, 2014).
# The whole screen tested about 1,500 compounds, of which about 430 (29%) were called active. The list is a sample of the results. Measured potencies and affinities stand elsewhere. A number with no mark means an inactive call. How the calls were made is not given here.
# Test: insulin secretion activators without glucose, dose response, counter-screen for glucose-dependent insulin secretion activators, cell-based, INS-1E, Gaussia luciferase, luminescence, cherry-pick (AID 977606);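 further: 0% = median of neutral control wells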
# Settings: INS-1E Gaussia luciferase insulin secretion, no glucose, 100% = twice neutral-control luminescence; series mostly up to 35 µM; activation: at the top concentration
row,Structure (SMILES),activation [%]
1,O=C1c2cccnc2C(Nc2ccc(F)c(Cl)c2)N1Cc1cccs1 (configuration not stated),-9.46
2,CCOc1cc(/C=N/NC(=O)CCn2nnc3ccccc32)ccc1O,15.9
3,CCOc1ccccc1OCCC(=O)NNC(=O)Cn1nc(C)cc1C,5.71
4,N#CCc1nn(-c2ccccc2)c2ncnc(N)c12,-0.351
5,CN(C)CCCN(C(=O)c1ccco1)c1nc2c(F)cccc2s1,3.36
6,O=C(c1cccnc1)N(Cc1ccccc1)c1ccccc1,24
7,COc1ccc(-c2nc(N3CCC(C)CC3)[nH]c(=O)c2C#N)cc1,-8.77
8,COc1ccc(-c2ccc(SCc3cccnc3)nn2)cc1OC,7.88
9,CC(C)CCN(CC(=O)NCc1ccc(F)cc1)S(=O)(=O)c1ccccc1F,-21.4
10,O=C(COC(=O)C1CCC1)NC(=O)c1ccccc1,-4.65
11,O=C(NN(Cc1ccccc1)Cc1ccccc1)c1ccccc1,-14.6
12,O=C(c1ccc2c(c1)OCO2)N1CCN(S(=O)(=O)c2ccccc2)CC1,-5.95
13,O=C(O)c1ccc(S(=O)(=O)NCc2ccc3c(c2)OCO3)cc1,-2.19
14,OC(c1ccc(Cl)cc1)C(CN1CCOCC1)c1ccccc1 (configuration not stated),-9.66
15,CC(C)OCC(O)CN1CCC(Cc2ccccc2)CC1 (configuration not stated),-3.38
16,COC(=O)CN(c1cccc(C)c1)S(=O)(=O)c1ccccc1,-3.43
17,COCCNC(=O)c1ccc(N(C)S(=O)(=O)c2ccc(OC)c(OC)c2)cc1,14.3
18,CCOc1ccc(-c2nc(CSc3nnc(N)s3)cs2)cc1OC,-24.8
19,C=CCNC(=O)COc1coc(CN2CCN(C(=O)c3ccco3)CC2)cc1=O,-8.24
20,C=C[C@@]1(C)CC(=O)[C@]2(O)[C@@]3(C)[C@@H](O)CCC(C)(C)[C@@H]3[C@H](O)[C@H](OC(C)=O)[C@@]2(C)O1,16.2
21,Nc1nc(N)nc(-c2ccc(Cl)cc2)n1,20.1
22,Cc1cccc(-c2cc3nc4c(c(N5CCCC(O)C5)n3n2)CCC4)c1 (configuration not stated),-17.7
23,C=C1[C@@H](O)[C@H](CC(C)C)N(Cc2ccccc2Br)S1(=O)=O,1.38
24,Cc1c(NC(=S)NC(=O)c2sc3ccccc3c2Cl)cccc1C(=O)O,-3.09

row,Structure (SMILES),activation [%]
1,CCn1nnc(NC(=O)c2sc3ccccc3c2Cl)n1,9.4
2,Fc1ccc(-c2csc3nnc(SCc4cccnc4)n23)cc1,-10.5
3,CC(C)(C)OC(=O)N1CCCN(C(=O)c2ccc(Cl)cc2)CC1,-6.9
4,COc1nc(Nc2ccccc2)nc(OC)n1,18.4
5,CC1(C)N=C(c2ccccc2)C(c2ccccc2)=N1,-1.46
6,COc1ccc2nc3ccccc3nc2c1NC(=O)c1ccc(Cl)cc1,21.8
7,Cc1c(C)n(CCCN(C)C)c2ncnc(Nc3ccccc3)c12,-21.3
8,COc1ccc(C)c(-n2c(=O)n(Cc3ccccc3)c(=O)c3[nH]cnc32)c1,-3.94
9,COc1ccc(CCn2nnc(-c3ccc(NC(C)=O)c(Cl)c3)n2)cc1,-1.36
10,Cc1ccc(OCC(=O)NC(C)c2ccccc2)cc1 (configuration not stated),9.34
11,NC(=O)COC(=O)c1ccccc1Oc1ccccc1,2.37
12,Fc1ccc(-c2cc(C(F)(F)F)nc(-n3cncn3)n2)cc1,21.9
13,CCOC(=O)Nc1ccc2c(c1)Sc1ccccc1N2C(=O)CCN1CCOCC1,0.499
14,CCOC(=O)c1cnc2c(cnn2C)c1Oc1ccc(OC)cc1,5.49
15,CCNc1nc(CC)nc2c1oc1ccccc12,8.28
16,CCCCn1c(-c2ccncc2)nc2c1c(=O)[nH]c(=O)n2CC(C)C,31.7
17,COCCn1c(-c2ccc3ccccc3c2)nc2c1c(=O)[nH]c(=O)n2CC(C)C,10.6
18,Cc1cc(S(=O)(=O)NCc2cccnc2)ccc1F,-4
19,Cc1cccn2cc(CCNS(=O)(=O)c3cccs3)nc12,-10.6
20,COc1cc2ccc(C(C)=NNC(N)=S)cc2cc1OC,-6.54
21,O=C(Nc1ccnn1C1CCN(C2CCC2)CC1)c1ccccc1Cl,-5.89
22,CC1Cc2ccccc2N1C(=S)NC(=O)c1cccc(Br)c1 (configuration not stated),-5.85
23,O=S(=O)(NCC1CCCO1)c1ccc(Cl)nc1 (configuration not stated),-8.07
24,CC(C)CC(=O)Nc1c2c(nn1-c1ccc(F)cc1)CS(=O)(=O)C2,-0.198

row,Structure (SMILES),activation [%]
1,Cc1ccccc1-n1nc2c(c1NC(=O)c1cc3ccccc3oc1=O)CS(=O)(=O)C2,5.15
2,O=C1N(c2ccccc2)c2ccccc2[C@]12C[C@H](O)CO2,-11.7
3,CC(C(=O)Nc1ccc2[nH]c(=O)[nH]c2c1)N1CCN(Cc2ccc3c(c2)OCO3)CC1 (configuration not stated),-9.39
4,O=C(c1ccco1)N1CCN(C2CN(Cc3ccccc3)S(=O)(=O)C2)CC1 (configuration not stated),-9.32
5,COc1ccc(-c2nnc3sc(-c4ccco4)nn23)cc1OC,6.22
6,COc1ccc(-c2ccncc2)cc1OC,15.7
7,COc1ccc(-c2nc(C(=O)O)cs2)cc1OC,-3.24
8,Cc1ccc2nc(N3CCN(C(=O)CCCC(=O)O)CC3)nc(-c3ccccc3)c2c1,25.8
9,COc1ccc(-c2nnn(Cc3nc(N)nc(N4CCOCC4)n3)n2)cc1OC,-2.45
10,COc1ccc(-c2cc(-c3ccco3)[nH]c(=O)c2C#N)cc1OC,-10.6
11,CC(C)C(C(=O)NCc1ccco1)N(CC1CCCO1)C(=O)CNS(=O)(=O)c1ccc(F)cc1 (configuration not stated),8.11
12,COc1cccc(-n2c(=O)n(Cc3ccccc3)c(=O)c3[nH]cnc32)c1C,1.8
13,CCOc1nc(NC(=O)NS(=O)(=O)c2cccc(Cl)c2)nc(-c2ccccc2)n1,-0.406
14,COc1ccccc1-n1cnc2sc(C)c(C)c2c1=O,-11.2
15,CCCCNC(=O)O[C@H]1C[C@@H]2CCN3C(=O)CCC[C@H]([C@H]1CC)[C@H]23,-16.4
16,COc1ccc(CCNS(=O)(=O)c2cccc(C)c2)cc1OC,-10.9
17,CCN(CC)CCCN=C1N[C@@H](c2ccccc2)C(C(=O)OC)=C(C)N1CC,-10.1
18,CCNC(=O)C1(C)CCCN1Cc1cccc(C(F)(F)F)c1 (configuration not stated),24.4
19,O=C(c1ccccc1F)N1CCCC(N2CCN(Cc3ccc4c(c3)OCO4)CC2)C1 (configuration not stated),-10.6
20,COc1ccc(S(=O)(=O)N(C)c2ccc(C(=O)N3CCCC3)cc2)cc1OC,-8.35
21,CCN(CC)C(=O)c1ccccc1NS(=O)(=O)c1ccc(C)cc1,-0.799
22,CCN(CCC(=O)O)c1ccccc1,-5.78
23,CCCCC(=O)N(C)c1c(CC)nc2c(OCc3ccc(C(F)(F)F)cc3)cccn12,16.1
24,C=C(C)n1c(=O)n(Cc2ccccc2C)c2ccccc21,13.3
